From PubChem BioAssay (Tox21) come the findings set out here.

Each structure is given as a SMILES string. A number with no mark means an inactive call. Inconclusive results are not listed. Active and inactive are the calls of the source. Unless noted, calls come from the whole dose curve.

A short description of assay [1]: Nuclear factor erythroid 2-related factor 2/antioxidant responsive element (Nrf2/ARE) small molecule agonists: qHTS cell viability counter screen in human keratinocytes (AID 1919968; active = well fitted curve in the direction sought with a large enough effect in the repeat runs; an effect the other way counts as inactive or inconclusive; note: nearly all actives have a fitted effect of over 55% in size). Put shortly: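 Cells of the KeratinoSens line were plated at 1,500 per well and left for 5 h before compound transfer from DMSO stocks. After a 23 h incubation (37 C, 5% CO2), CellTiter-Fluor was added. Signal was taken as fluorescence intensity 1 h later.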

Assay [2] can be described thus: Nuclear factor erythroid 2-related factor 2/antioxidant responsive element (Nrf2/ARE) small molecule agonists: luciferase reporter gene qHTS assay in human keratinocytes (AID 1919969). Note: nearly all actives have a fitted effect of over 35% in size. For orientation: In a reporter assay the amount or activity of a reporter protein is the signal.
The target of assay [3] is Gonadotropin-releasing hormone receptor (Homo sapiens) (UniProt P30968). Briefly: Human gonadotropin-releasing hormone receptor (GnRHR) small molecule agonists, calcium flux assay in GnRHR-HEK293 cells (AID 1920063). Note: nearly all actives have a fitted effect of over 35% in size. Put shortly:
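Compounds dissolved in DMSO are pin-transferred onto dye-loaded GnRHR-HEK293 cells, which were seeded 18 h before at 37 C/5% CO2. Calcium signal is read as fluorescence intensity at 1 s intervals for 3 min.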
Background: Calcium flux is commonly read through the fluorescence of an indicator in the cells.

Assay [4] deals with KiSS-1 receptor (Homo sapiens) (UniProt Q969F8). As to the kind of experiment: Human kisspeptin (KISS1R) small molecule agonists, calcium flux assay in KISS1R-HEK293 cells (AID 1920064; active = well fitted curve in the direction sought with a large enough effect in the repeat runs; an effect the other way counts as inactive or inconclusive). Put shortly: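 Cell line: HEK293, stable human KISS1R. Dye loading 1 h at 37 C after 18 h culture. Read: kinetic fluorescence, 480/540 nm, 3 min at 1 s intervals.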
Assay [5] is described as follows: G protein-coupled receptor (GPCR) small molecule agonists, calcium flux assay: HEK293 wild type cell line counter screen (AID 1920065). A digest of the protocol: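 Tox21 10K compounds, 15 concentrations each in triplicate, pin-transferred in DMSO onto dye-loaded cells; kinetic read at 480/540 nm for 3 min, 1 s intervals.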
Assay [6] can be described thus: p53 small molecule agonists, cell-based qHTS assay with human liver microsomes (AID 1963577). Put shortly: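 p53RE-bla reporter cells were pre-incubated 5 h at 37 C, then treated with compounds plus human liver microsomes (0.5 mg/mL final) and NADPH (0.5 mg/mL final) for 16 h at 37 C. Beta-lactamase activity was read by LiveBLAzer fluorescence after 2 h at room temperature.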
On the technique in general: qHTS replaces the single test concentration by a dilution series.

A short description of assay [7]: p53 small molecule agonists, cell-based qHTS assay with rat liver microsomes (AID 1963578). A digest of the protocol:
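p53RE-bla cells were exposed to compounds together with rat liver microsomes (0.5 mg/mL final) and NADPH (0.5 mg/mL final) for 16 h at 37 C, then read by LiveBLAzer beta-lactamase fluorescence after 2 h at room temperature.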

The nature of assay [8]: p53 small molecule agonists, cell-based qHTS assay with human liver microsomes: qHTS cell viability counter screen (AID 1963579). Note: nearly all actives have a fitted effect of over 45% in size. A digest of the protocol: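 p53RE-bla cells (4,000/well) were pre-incubated 5 h at 37 C, then given compounds in DMSO plus human liver microsomes (0.5 mg/mL final) and NADPH (0.5 mg/mL final) for 16 h at 37 C. Viability was read by CellTiter-Glo luminescence.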

A short description of assay [9]: p53 small molecule agonists, cell-based qHTS assay with rat liver microsomes: qHTS cell viability counter screen (AID 1963580). Note: nearly all actives have a fitted effect of over 45% in size. Put shortly: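 Luminescent ATP readout (CellTiter-Glo, 30 min at room temperature) reports viability of p53RE-bla HCT-116 cells after 16 h at 37 C with test compounds under metabolic activation by rat liver microsomes and NADPH at 0.5 mg/mL final each.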

The target of assay [10] is 5-hydroxytryptamine receptor 2A (Homo sapiens) (UniProt P28223). As to the kind of experiment: 5-hydroxytryptamine receptor 2A (HTR2A) small molecule antagonists, cell-based qHTS assay (AID 1963586). Note: nearly all actives have a fitted effect of over 45% in size. Put shortly:
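CHO cells stably expressing human HTR2A were plated for 18 h at 37 C, then loaded with calcium dye for 1 h. Compounds were preincubated 5 min at room temperature before DOI (4 nM solution) was added. Kinetic fluorescence was read for 3 min.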

The target is the same in assay [11]. As to the kind of experiment: 5-hydroxytryptamine receptor 2A (HTR2A) small molecule agonists, cell-based qHTS assay (AID 1963587). Note: nearly all actives have a fitted effect of over 30% in size. A digest of the protocol:
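HTR2A-CHO cells, plated 18 h at 37 C/5% CO2, dye-loaded 1 h at 37 C; compounds in DMSO added by pin tool (agonist mode). Intracellular calcium flux read as kinetic fluorescence on FDSS over 2 min at 1 s intervals.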

Assay [12] has as its target Muscarinic acetylcholine receptor M1 (Homo sapiens) (UniProt P11229). Briefly: Cholinergic receptor muscarinic 1 (CHRM1) small molecule antagonists, cell-based qHTS assay (AID 1963588). Note: nearly all actives have a fitted effect of over 40% in size. Note: potency is the fitted concentration of half-maximal effect. A digest of the protocol: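 Compounds were tested at 15 concentrations in three independent runs. Dye-loaded CHRM1-CHO cells were exposed 5 min at room temperature before stimulation by acetylcholine added at 50nM. Intracellular calcium was read kinetically on FDSS for 3 min.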

For assay [13] the target is unchanged. Briefly: Cholinergic receptor muscarinic 1 (CHRM1) small molecule agonists, cell-based qHTS assay (AID 1963589). Note: nearly all actives have a fitted effect of over 35% in size. A digest of the protocol: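 Homogeneous fluorescence calcium flux, agonist mode. Human M1-expressing CHO cells; compound dosed at 15 concentrations, three independent runs; signal sampled every 1 sec.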
A short description of assay [14]: cAMP Responsive Elements (CRE) small molecule agonists, cell-based qHTS assay (AID 1963590). Put shortly:
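HEK 293T cells stably bearing CRE-bla were plated at 2,000 cells per well and rested 18 h. Compounds, positive controls or DMSO were added for 3 h at 37 C. LiveBLAzer B/G substrate was then loaded for 2 h at room temperature.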

The target of assay [15] is Beta-2 adrenergic receptor (Homo sapiens) (UniProt P07550). Briefly: Adrenergic beta2 receptor (ADRB2) small molecule antagonists, cell-based qHTS assay (AID 1963592). Note: series mostly up to about 92 µM; nearly all actives have a fitted effect of over 50% in size. Put shortly:
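Assay format: CHO-ADRB2 cells, 18-20hr seeding at 37C/5% CO2, then compound plus 1nM isoproterenol agonist mix for 0.5hr RT. Homogeneous time-resolved fluorescence cAMP detection after 1hr, expressed as 665/615 nm ratio.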

For assay [16] the target is unchanged. As to the kind of experiment: Adrenergic beta2 receptor (ADRB2) small molecule agonists, cell-based qHTS assay (AID 1963593).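 Note: CHO cells stably overexpressing human ADRB2.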 Put shortly: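 CHO cells stably over-expressing ADRB2 were plated overnight at 37C, then dosed with compounds plus a stimulation mix containing 100uM IBMX and 25uM Ro-20-1724 for 0.5hr at room temperature. cAMP was measured by HTRF competition, 1hr.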

Assay [17] concerns the target D(2) dopamine receptor (Homo sapiens) (UniProt P14416). Briefly: Dopamine D2 receptor (DRD2) small molecule agonists, cell-based qHTS assay (AID 1963594). Note: nearly all actives have a fitted effect of over 35% in size. Put shortly:
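HEK293 cells stably expressing DRD2 were cultured 24 h at 37 C, then given Ro20-1724 (0.1 mM final) and compounds for 10 min at room temperature. NKH477 (200nM) was then added for 30 min. cAMP was read by HTRF.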

Assay [18] has the same target. Briefly: Dopamine D2 receptor (DRD2) small molecule antagonists, cell-based qHTS assay (AID 1963595; active = well fitted inhibition curve with a large enough effect in the signal ratio in the repeat runs, with a control signal flat; the % refers to the signal ratio). A digest of the protocol:
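Cells were plated and grown for 24 h at 37 °C. Ro20-1724 (0.1 mM final) went in first, then compound for 10 min. NKH477 (200 nM) with quinpirole (12 nM) followed for 30 min at RT, then HTRF detection reagents for 1 h.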

Assay [19] in a line: p53 small molecule agonists, cell-based qHTS assay: qHTS cell viability counter screen (AID 1963581). Note: nearly all actives have a fitted effect of over 45% in size. A digest of the protocol:
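ATP content measured by luminescence in HCT-116 p53RE-bla cells treated 16 h at 37 C, same wells as the reporter screen.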

A short description of assay [20]: cAMP Responsive Elements (CRE) small molecule antagonists, cell-based qHTS assay (AID 1963591; active = well fitted inhibition curve with a large enough effect in the signal ratio in the repeat runs, not every such curve was filed as active; the % refers to the signal ratio). Put shortly: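 First, CRE-bla HEK293T cells settled 18 h at 37 C. Next, compound and 0.25 uM final NKH477 were applied for 3 h. Last, LiveBLAzer B/G substrate was loaded for 2 h at room temperature.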

Sequence of Gonadotropin-releasing hormone receptor (Homo sapiens) (P30968 whole entry, looked up): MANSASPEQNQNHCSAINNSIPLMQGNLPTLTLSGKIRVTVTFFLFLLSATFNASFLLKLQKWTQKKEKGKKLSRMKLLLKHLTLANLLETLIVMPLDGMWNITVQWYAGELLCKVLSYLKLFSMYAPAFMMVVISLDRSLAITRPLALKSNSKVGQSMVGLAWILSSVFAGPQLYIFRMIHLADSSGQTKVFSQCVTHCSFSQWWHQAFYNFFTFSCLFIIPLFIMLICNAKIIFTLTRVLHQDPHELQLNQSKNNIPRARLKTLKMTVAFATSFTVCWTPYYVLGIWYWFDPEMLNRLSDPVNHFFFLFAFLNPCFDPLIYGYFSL
Sequence of KiSS-1 receptor (Homo sapiens) (Q969F8 whole entry, looked up): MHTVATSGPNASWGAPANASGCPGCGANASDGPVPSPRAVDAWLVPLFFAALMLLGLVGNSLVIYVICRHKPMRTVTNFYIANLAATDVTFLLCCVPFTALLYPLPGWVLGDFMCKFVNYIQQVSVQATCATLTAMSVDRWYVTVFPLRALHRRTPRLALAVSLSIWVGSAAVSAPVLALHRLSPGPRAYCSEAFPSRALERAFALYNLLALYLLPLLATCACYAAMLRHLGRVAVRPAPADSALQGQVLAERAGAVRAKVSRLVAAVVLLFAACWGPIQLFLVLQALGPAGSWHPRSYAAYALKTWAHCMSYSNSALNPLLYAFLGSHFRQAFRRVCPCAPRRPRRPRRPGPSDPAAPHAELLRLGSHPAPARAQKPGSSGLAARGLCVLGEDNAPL
Sequence of D(2) dopamine receptor (Homo sapiens) (P14416 whole entry, looked up): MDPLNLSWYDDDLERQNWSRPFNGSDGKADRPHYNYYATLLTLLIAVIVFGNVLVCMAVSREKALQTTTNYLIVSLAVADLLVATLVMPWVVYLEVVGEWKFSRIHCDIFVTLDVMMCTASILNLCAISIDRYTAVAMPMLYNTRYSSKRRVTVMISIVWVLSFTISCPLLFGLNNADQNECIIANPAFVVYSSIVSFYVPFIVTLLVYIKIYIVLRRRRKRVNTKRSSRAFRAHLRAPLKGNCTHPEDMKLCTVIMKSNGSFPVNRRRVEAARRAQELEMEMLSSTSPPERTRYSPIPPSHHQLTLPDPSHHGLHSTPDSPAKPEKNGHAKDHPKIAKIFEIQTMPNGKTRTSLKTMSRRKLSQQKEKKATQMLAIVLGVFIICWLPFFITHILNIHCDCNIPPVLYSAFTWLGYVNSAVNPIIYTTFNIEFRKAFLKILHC
Sequence of Muscarinic acetylcholine receptor M1 (Homo sapiens) (P11229 whole entry, looked up): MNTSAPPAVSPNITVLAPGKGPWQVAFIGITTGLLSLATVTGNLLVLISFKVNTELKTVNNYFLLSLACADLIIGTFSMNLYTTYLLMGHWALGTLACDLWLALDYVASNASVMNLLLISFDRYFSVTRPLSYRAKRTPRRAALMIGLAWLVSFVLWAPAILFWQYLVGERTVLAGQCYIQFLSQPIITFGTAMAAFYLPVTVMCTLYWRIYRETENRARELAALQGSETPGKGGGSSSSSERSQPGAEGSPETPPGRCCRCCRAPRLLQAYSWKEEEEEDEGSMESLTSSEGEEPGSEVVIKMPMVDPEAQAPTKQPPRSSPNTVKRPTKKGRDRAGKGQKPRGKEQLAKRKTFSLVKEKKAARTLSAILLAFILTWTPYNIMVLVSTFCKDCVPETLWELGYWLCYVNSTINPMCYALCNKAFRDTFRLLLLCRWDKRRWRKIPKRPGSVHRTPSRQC
Sequence of 5-hydroxytryptamine receptor 2A (Homo sapiens) (P28223 whole entry, looked up): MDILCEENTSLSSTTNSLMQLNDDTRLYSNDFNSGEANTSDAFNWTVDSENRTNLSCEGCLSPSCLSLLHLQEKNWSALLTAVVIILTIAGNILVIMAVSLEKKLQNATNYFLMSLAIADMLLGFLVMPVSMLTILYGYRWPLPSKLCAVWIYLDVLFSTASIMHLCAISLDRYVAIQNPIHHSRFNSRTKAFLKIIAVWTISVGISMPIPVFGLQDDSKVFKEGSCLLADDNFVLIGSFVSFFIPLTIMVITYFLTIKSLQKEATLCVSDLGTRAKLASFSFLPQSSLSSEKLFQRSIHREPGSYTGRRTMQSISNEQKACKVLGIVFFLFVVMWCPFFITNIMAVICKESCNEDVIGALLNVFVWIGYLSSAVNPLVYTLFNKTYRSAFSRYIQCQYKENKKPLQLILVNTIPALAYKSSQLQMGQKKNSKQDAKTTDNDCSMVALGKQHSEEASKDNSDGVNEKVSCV
Sequence of Beta-2 adrenergic receptor (Homo sapiens) (P07550 whole entry, looked up): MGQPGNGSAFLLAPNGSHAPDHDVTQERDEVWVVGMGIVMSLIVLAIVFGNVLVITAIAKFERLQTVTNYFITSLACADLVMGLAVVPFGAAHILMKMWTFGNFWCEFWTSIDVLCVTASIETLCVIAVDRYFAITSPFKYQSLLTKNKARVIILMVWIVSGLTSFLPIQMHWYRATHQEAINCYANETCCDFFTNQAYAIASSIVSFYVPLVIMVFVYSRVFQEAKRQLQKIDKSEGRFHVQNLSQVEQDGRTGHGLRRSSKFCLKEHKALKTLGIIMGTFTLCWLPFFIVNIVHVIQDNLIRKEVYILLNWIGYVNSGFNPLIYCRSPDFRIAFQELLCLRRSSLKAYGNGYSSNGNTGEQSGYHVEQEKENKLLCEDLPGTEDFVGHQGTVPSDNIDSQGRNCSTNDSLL

Consider `Nc1nc(-c2ccccc2)c(Br)c(=O)[nH]1`, for which the Potency entry in [1], in assay [2], in assay [3], in [6], in assay [7] and in [8] was “inactive” in each case. Also, the Potency entry in [9], in assay [10], in assay [11], in assay [12], in assay [13] and in assay [14] was “inactive” in each case. Also, the Potency entry in assay [15], in assay [16], in [17] and in assay [18] was “inactive” each time. Further, the outcome in assay [4] and in [5] was inactive.
With `COc1c(N2CCNC(C)C2)c(F)cc2c(=O)c(C(=O)O)cn(C3CC3)c12` (stereo not drawn), the Potency result in assay [1], in assay [2], in assay [3], in assay [6], in assay [7] and in assay [8] was “inactive” throughout. Further, the Potency result in [9], in assay [19], in assay [14], in [15], in assay [17] and in [18] was “inactive” each time. Also, the outcome in assay [4] and in assay [5] was inactive.
As to `Cc1cccc(C)c1NC(=O)c1cc(S(N)(=O)=O)c(Cl)cc1O`, the Potency result in assay [1], in [2], in assay [3], in assay [6], in [7] and in assay [8] was “inactive” each time. The Potency entry in assay [9], in [10], in assay [11], in [13], in [14] and in assay [20] was “inactive” each time. Moreover, the Potency result in assay [15], in [17] and in assay [18] was “inactive” each time. The result in [4] and in [5] was inactive. The Potency in assay [12] was 3.3 nM (active).
For the molecule `CC(C(=O)O)c1ccc(-c2ccccc2)c(F)c1` (stereo not drawn), the Potency result in assay [1], in assay [2], in assay [3], in [6], in [7] and in [8] was “inactive” throughout. The Potency entry in assay [9], in assay [19], in [15], in [17] and in assay [18] was “inactive” each time. Further, the result in [4] and in [5] was inactive.
Regarding `CN1CC(=O)NC1=N`, the Potency result in assay [1], in assay [2], in [3], in [6], in assay [7] and in [8] was “inactive” each time. The Potency result in assay [9], in assay [10], in assay [11], in assay [12], in assay [13] and in assay [14] was “inactive” in each case. Moreover, the Potency entry in assay [15], in [17] and in assay [18] was “inactive” each time. In addition, the outcome in assay [4] and in [5] was inactive.
In the case of `CC(CC(C)(C)C)CC(C)(C)CC(C)(C)C` (stereo not drawn), the Potency entry in assay [1], in [2], in [3], in assay [6], in assay [7] and in assay [8] was “inactive” throughout. In addition, the Potency result in assay [9], in assay [10], in assay [11], in [12], in assay [13] and in assay [14] was “inactive” in each case. In addition, the Potency result in [20], in assay [15], in [17] and in assay [18] was “inactive” each time. In addition, the outcome in assay [4] and in assay [5] was inactive.
